In all, about 190,000 compounds went through this assay and about 6,900 (3.6%) were called active. This excerpt belongs to a sample that is enriched for actives. Unmarked numbers belong to inactive results. Cut-off read from the data, not from the text of the source: active = inhibition above about 50%; inactive = the rest.
Molecular target: Huntingtin (Homo sapiens) (UniProt P42858)
Test: mutant huntingtin-calmodulin interaction inhibitors – biochemical, AlphaScreen, primary screen (AID 1671202);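 note: 0% = both proteins with DMSO and 100% = one protein alone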
Details: AlphaScreen His-mHTT/GST-CaM binding, luminescence; at 15 µM, hits give high values

Sequence of Huntingtin (Homo sapiens) (P42858 whole entry, looked up, stated change not applied): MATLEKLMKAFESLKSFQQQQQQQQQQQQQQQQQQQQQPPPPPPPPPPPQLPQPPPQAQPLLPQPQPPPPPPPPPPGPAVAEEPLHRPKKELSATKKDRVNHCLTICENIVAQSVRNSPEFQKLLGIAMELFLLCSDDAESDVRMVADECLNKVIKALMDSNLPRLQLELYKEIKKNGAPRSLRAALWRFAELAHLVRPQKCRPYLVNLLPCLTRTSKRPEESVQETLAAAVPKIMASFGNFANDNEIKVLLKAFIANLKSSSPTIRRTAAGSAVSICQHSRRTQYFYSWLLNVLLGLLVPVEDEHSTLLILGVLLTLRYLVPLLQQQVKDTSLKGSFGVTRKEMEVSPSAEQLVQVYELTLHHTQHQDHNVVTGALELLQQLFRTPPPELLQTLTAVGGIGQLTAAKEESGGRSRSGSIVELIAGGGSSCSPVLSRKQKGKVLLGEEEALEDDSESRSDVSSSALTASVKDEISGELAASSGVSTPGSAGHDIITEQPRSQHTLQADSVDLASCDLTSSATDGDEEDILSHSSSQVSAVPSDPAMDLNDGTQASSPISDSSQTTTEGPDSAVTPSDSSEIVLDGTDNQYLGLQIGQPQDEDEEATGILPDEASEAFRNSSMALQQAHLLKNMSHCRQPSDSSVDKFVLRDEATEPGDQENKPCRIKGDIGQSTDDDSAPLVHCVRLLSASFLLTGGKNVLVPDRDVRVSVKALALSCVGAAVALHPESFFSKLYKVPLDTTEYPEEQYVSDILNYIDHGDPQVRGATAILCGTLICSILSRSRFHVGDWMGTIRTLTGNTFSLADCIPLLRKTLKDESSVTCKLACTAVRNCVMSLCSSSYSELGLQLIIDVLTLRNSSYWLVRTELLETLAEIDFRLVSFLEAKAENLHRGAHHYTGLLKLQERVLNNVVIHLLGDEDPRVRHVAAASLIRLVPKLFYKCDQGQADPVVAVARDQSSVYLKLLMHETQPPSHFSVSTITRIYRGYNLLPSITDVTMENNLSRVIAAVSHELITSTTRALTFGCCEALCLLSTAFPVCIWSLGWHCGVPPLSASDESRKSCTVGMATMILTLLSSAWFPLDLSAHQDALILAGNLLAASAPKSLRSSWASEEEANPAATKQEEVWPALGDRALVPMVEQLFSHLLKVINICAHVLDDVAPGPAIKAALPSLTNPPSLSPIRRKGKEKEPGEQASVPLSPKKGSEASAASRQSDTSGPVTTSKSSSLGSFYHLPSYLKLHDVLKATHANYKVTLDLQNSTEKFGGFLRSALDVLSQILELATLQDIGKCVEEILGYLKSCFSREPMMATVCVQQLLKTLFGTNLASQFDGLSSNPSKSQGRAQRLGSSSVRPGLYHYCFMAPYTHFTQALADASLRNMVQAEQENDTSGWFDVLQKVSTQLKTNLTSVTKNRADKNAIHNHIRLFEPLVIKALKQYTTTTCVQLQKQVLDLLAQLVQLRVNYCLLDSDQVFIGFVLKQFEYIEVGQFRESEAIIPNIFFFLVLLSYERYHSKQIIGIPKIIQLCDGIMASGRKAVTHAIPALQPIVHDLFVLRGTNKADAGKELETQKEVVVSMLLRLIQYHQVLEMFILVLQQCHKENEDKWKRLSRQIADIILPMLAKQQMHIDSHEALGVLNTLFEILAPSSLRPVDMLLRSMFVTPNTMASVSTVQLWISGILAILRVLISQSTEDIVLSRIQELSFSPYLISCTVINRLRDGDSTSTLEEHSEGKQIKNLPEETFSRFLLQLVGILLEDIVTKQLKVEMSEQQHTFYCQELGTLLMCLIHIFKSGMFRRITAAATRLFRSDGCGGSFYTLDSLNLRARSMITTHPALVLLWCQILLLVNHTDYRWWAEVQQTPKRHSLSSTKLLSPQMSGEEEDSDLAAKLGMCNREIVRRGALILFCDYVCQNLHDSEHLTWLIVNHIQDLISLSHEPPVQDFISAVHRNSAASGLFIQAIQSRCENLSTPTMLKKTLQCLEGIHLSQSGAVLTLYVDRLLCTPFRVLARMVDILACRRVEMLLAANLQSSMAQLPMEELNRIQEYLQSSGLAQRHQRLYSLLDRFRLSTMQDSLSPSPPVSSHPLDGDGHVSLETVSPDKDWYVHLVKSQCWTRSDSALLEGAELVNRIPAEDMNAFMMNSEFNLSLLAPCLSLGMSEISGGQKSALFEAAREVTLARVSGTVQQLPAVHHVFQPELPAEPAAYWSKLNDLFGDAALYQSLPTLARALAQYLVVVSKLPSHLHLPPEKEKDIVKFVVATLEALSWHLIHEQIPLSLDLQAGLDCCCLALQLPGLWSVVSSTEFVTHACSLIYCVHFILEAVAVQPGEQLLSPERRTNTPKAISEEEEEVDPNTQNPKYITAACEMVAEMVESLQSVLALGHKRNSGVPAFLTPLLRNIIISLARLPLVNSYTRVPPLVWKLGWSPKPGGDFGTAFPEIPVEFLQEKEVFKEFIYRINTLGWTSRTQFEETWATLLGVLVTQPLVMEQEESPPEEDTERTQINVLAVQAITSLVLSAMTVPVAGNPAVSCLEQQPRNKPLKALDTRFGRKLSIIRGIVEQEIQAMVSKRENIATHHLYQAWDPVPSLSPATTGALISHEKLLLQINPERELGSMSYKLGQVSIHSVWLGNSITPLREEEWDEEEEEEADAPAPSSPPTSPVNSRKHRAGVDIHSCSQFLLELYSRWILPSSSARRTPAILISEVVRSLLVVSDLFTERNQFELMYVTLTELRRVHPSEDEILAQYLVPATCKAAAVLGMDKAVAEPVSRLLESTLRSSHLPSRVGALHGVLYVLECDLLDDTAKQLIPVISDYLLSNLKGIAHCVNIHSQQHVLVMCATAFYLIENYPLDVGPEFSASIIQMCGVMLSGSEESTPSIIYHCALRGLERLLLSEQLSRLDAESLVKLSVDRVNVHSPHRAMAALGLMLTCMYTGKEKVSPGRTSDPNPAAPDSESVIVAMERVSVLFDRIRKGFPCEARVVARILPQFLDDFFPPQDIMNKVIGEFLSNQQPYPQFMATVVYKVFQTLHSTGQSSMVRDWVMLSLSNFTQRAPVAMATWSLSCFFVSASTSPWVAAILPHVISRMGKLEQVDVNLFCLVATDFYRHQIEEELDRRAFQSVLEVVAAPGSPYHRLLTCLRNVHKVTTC

| SMILES | inhibition |
| --- | --- |
| COc1ccc(S(=O)(=O)NCCC2CCN(C(=O)c3ccccc3)CC2)cc1OC | 30.3% |
| COc1cc(N)ccc1NS(=O)(=O)c1ccc(C)cc1 | 10.8% |
| CCOC(=O)C1CCN(C(=O)CCN2C(=O)c3ccccc3S2(=O)=O)CC1 | -1.8% |
| COc1ccc(-c2cc3nc4c(c(=O)n3[nH]2)CN(C(=O)c2ccc(C)nc2)CC4)cc1 | 1.93% |
| O=[N+]([O-])c1ccc(Oc2ccc(Cl)c3cccnc23)c(Cl)c1 | -1% |
| Cc1ccc(NC(=O)Cn2cccc2-c2nnc(C3CCC3)o2)cc1 | 12.1% |
| COc1cccc(C(=O)N2CCC(c3nnc(C(F)(F)F)o3)CC2)c1OC | -7.5% |
| CCC1CO/C(=C(\C(=C(Cl)Cl)N2CCOCC2)[N+](=O)[O-])N1 (stereo not drawn) | -5% |
| CC1C(=O)N(c2ccccc2-c2ccccc2)CCN1C(=O)C1CCCC1 (stereo not drawn) | 3.1% |
| NS(=O)(=O)c1ccc(NC(=O)CSc2nc3sc4c(c3c(=O)[nH]2)CCC4)cc1 | 5% |
| Cc1nnc2cc(N3CCN(Cc4ccc(C(C)C)cc4)CC3)cnn12 | 63.7% (active) |
| Cc1ccc(C2CC(c3cccc(F)c3)=NN2C(=O)CN2CCOCC2)cc1 (stereo not drawn) | 67.8% (active) |
| CC(C)(C)C(=O)NCCC(O)C1CC1 (stereo not drawn) | -4% |
| O=C(Nc1ccc(N2CCN(c3ccccc3)C2=O)nc1)c1ccc(F)cc1 | 1.4% |
| CCc1ccc(OCC(O)CN2CCN(c3ccc(F)cc3)CC2)cc1 (stereo not drawn) | 15.9% |
| CCCCOc1ccc(/C=C(\C#N)c2nc3ccccc3[nH]2)cc1 | -1% |
| COc1ccc(C(=O)N2CCC(c3cc(N)on3)CC2)cc1F | 3.7% |
| Cc1ccc(CNC(=O)c2cccc(N3CCNC(c4ccccc4)C3)n2)cc1 (stereo not drawn) | 57.7% (active) |
| Cc1ccnc(N2CCCC(C(=O)NCCc3ccc(Cl)cc3)C2)n1 (stereo not drawn) | 7.6% |
| O=C(Cc1ccc2c(c1)OCO2)N1CCC(Oc2nc3ccccc3s2)CC1 | 61.1% (active) |
| Cc1ccccc1-n1c(=O)n(C2CC2)c(=O)c2c1ncn2Cc1c(F)cccc1F | -4.6% |
| CCn1cc(-c2ccccc2)cc1C(=O)NCc1ccccn1 | 47.4% |
| COc1cccc(C=C2Oc3c(ccc(O)c3CN3CC4CC(C3)c3cccc(=O)n3C4)C2=O)c1 (stereo not drawn) | 32.3% |
| CC1=C(C#N)c2nc(N)c(C#N)c(C)c2/C1=C/c1ccccc1[N+](=O)[O-] | 16% |
| O=C(CC1CCCCC1)N1CCC(COc2ccc(C(=O)N3CCCCC3)cc2)CC1 | -1.76% |
| O=C1CCN(Cc2ccc([N+](=O)[O-])cc2)CCN1[C@H](CO)Cc1ccccc1 | 6.4% |
| Nc1c(C(=O)Nc2ccccc2I)sc2nc(-c3cccs3)ccc12 | -8% |
| O=C(Cc1ccccc1)NC(c1ccc(Cl)cc1)c1ccc2cccnc2c1O (stereo not drawn) | 99% (active) |

Source: PubChem BioAssay AID1671202 (University of Kansas High Throughput Screening Laboratory, 2021)
